Assay results: PubChem BioAssay
Records with an inconclusive call do not appear. Active and inactive are the calls of the source.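 Rule for the calls, unless noted: active = differentiation response of at least 50%, scaled between solvent and reference control, from cells with both markers; inactive = the rest.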

Experiments:
[1] = yeast TOR pathway RPL19A-GFP modulators, primary screen, cell-based, S. cerevisiae, multiplex flow cytometry (AID 1862; in the data active = percent of DMSO control GFP below about 86%;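 note: lower values mimic rapamycin by blocking the RPL19A rise seen in DMSO cells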); settings: S. cerevisiae RPL19A-GFP strain, flow cytometry fluorescence, 3 h; at 10 µM; stronger effect = lower value
[2] = modulators of MEP2-GFP levels in yeast, primary screen, S. cerevisiae, multiplex flow cytometry (AID 1867;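 active = GFP response, as percent of the DMSO control, above the screen-wide mean plus 3 SD, about 139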;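 note: median GFP channel fluorescence of barcode-gated MEP2-GFP cells measured by flow cytometry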); settings: S. cerevisiae MEP2-GFP strain, 3 h, at 10 µM, stronger effect = higher value, 100% means same as DMSO wells
[3] = modulators of CIT2-GFP expression in yeast, primary screen, S. cerevisiae, GFP fusion, multiplex flow cytometry (AID 1870;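 active = percent response above a set limit, the screen-wide mean plus 3 SD, cut at about 130% in these data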;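 note: barcoded CIT2-GFP strain pooled with four other GFP strains with rapamycin as positive control; median GFP fluorescence per well over plate mean of DMSO wells so 100% = DMSO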); settings: 3 h, at 10 µM, stronger effect = higher value
[4] = modulators of LAP4-GFP expression in yeast, primary screen, S. cerevisiae, multiplex flow cytometry (AID 1873;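 active = GFP signal, as percent of the solvent control, above the screen mean plus 3 SD, about 149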); settings: 3 h, at 10 µM, stronger effect = higher value
[5] = modulators of AGP1-GFP expression in yeast TOR pathway, primary screen, cell-based, multiplex flow cytometry, S. cerevisiae (AID 1887;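 active = GFP signal above the screen-wide mean plus 3 SD, that is over about 124.5% of the solvent control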;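 note: AGP1-GFP fusion strain of S. cerevisiae within a five-strain barcoded multiplex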); settings: 3 h, at 10 µM, stronger effect = higher value
[6] = RPL19A-GFP modulators, yeast TOR pathway, confirmation, cell-based, S. cerevisiae, flow cytometry, cherry picks, mother/daughter gates (AID 2270;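 active = GFP response below 50% of the DMSO control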); settings: S. cerevisiae RPL19A-GFP strain, 3 h, at 10 µM, stronger effect = lower value, 100 = same GFP as DMSO wells
[7] = LAP4-GFP expression modulators in yeast, confirmation, cell-based, cherry picks, flow cytometry, mother/daughter gates (AID 2271;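 active = GFP response above 150% of the DMSO control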;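 note: ratio of sample to DMSO plate mean so 100% equals DMSO level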); settings: S. cerevisiae LAP4-GFP strain, 3 h, at 10 µM, stronger effect = higher value, 100 means same as DMSO control
[8] = modulators of MEP2-GFP levels in yeast, confirmation, S. cerevisiae, flow cytometry GFP, cherry picks (AID 2272;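 active = GFP response above 150% of the DMSO control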;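 note: ratio of well signal to plate DMSO mean so 100% equals DMSO level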); settings: S. cerevisiae MEP2-GFP strain, 3 h, at 10 µM, stronger effect = higher value
[9] = modulators of CIT2-GFP expression in yeast, confirmation, S. cerevisiae, GFP fusion, cherry picks, mother/daughter gates (AID 2274;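 active = GFP response above 150% of the DMSO level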); settings: S. cerevisiae CIT2-GFP strain, flow cytometry, 3 h, at 10 µM, stronger effect = higher value
[10] = inhibitors of CD8+ T cell-vesicle binding, pilot screen, LFA-1/ICAM-1 modulator project, MLPCN validation set, flow cytometry (AID 2523;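 active = response below a set limit, under 55% cells CD8-positive and vesicle-bound, and CD8 cells' 90th-percentile brightness under 279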;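 for vesicle binding response: mean PE anti-B7-1 fluorescence of CD8+ cells relative to row control; 100% = QL9-loaded vesicles with DMSO vehicle in the same plate row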); settings: 2C mouse CD8+ T cells, at 7 µM, stronger effect = lower value; double positive events: measured here: CD8+/vesicle+ event percentage
[11] = target: Beta-adrenergic receptor kinase 1 (Homo sapiens) (UniProt P25098); assay: GRK2 binders displacing RNA aptamer, biochemical, validation, human GRK2, bead flow cytometry (AID 488806;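 active = aptamer binding inhibition above 30%, about 3 SD of noise from non-fluorescent compounds; inactive = inhibition at or below 30%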); settings: bead-bound GRK2, FAM-aptamer displacement, at 10 µM, stronger effect = higher value
[12] = target: Beta-2 adrenergic receptor (Homo sapiens) (UniProt P07550); assay: beta2AR agonists driving receptor internalization, pilot screen, cell-based, FAP fluorogen, flow cytometry, validation set (AID 504459;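 active = percent response above 42, roughly 3 SD of non-fluorescent test compounds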;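 note: agonist-driven loss of surface beta2AR via internalization measured by FAP dye flow cytometry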); settings: Am2.2-beta2AR cells, FAP surface receptor flow cytometry; at 10 µM; stronger effect = higher value
[13] = target: AP-2 complex subunit beta (Homo sapiens) (UniProt P63010); assay: inhibitors of arrestin peptide binding to AP2, pilot screen, biochemical, validation set, GST-AP2 beads, flow cytometry (AID 504541;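 active = inhibition above 54%, about 3 SD of non-fluorescent compounds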;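 note: AP2 carries R879A mutation and is captured from E. coli lysate; bead-bound FITC arrestin peptide fluorescence measuring arrestin peptide binding to AP2; 0% = DMSO wells and 100% = excess unlabeled arrestin peptide control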); settings: FITC arrestin peptide, at 10 µM, stronger effect = higher value, AP2 beta2 appendage fragment, R879A mutant
[14] = yeast V-ATPase proton transport modulators, S. cerevisiae, pHLuorin, HTS validation (AID 504600; in the data active = response above about 15%;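 note: plate controls were DMSO for no effect and reference compound for full effect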); settings: S. cerevisiae pHLuorin cytosolic pH, at 10 µM, stronger effect = higher value
[15] = test system: anti-desmoglein-3 scFv antibody binding to human DSG3; assay: inhibitors of anti-DSG3 scFv binding to DSG3, pilot screen, biochemical, validation compound set, bead-based, flow cytometry (AID 588368;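 active = binding below the plate cutoff, the plate median minus 3 SD, with a reading above zero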;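 note: signal is the median channel fluorescence of bead-bound GFP antibody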); settings: Protein G beads, DSG3-Fc, scFv-GFP binding, at 10 µM, stronger effect = lower value
[16] = inhibitors of fungal efflux pumps CDR1, CDR2, MDR1, pilot screen, validation compound set, multiplex, phenotypic (AID 588506;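 active = efflux inhibition above 0.42, the validation set average plus 4 SD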;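 note: Nile Red retained in cells so higher fluorescence means more efflux inhibition; 0 = negative control wells and 1 = enniatin B 25 µM full block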); settings: S. cerevisiae pump-expressing triplex, Nile Red efflux flow cytometry; at 10 µM; stronger effect = higher value; the pumps come from Candida albicans
[17] = target: ATP-binding cassette sub-family B member 6 (Homo sapiens) (UniProt Q9NP58); assay: ABCB6 transporter inhibitors, pilot screen, K562-ABCB6 cells, flow cytometry, validation set (AID 588550;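 active = inhibition above the screen-wide mean plus 3 SD, about 51%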;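 note: 0% = DMSO wells and 100% = benzethonium chloride 70 µM positive control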); settings: K562-ABCB6 porphyrin accumulation, 1 h, at 10 µM, stronger effect = higher value
[18] = promoters of myeloid differentiation in arrested cells, primary screen, cell-based, GFP/MAC1 double positive, flow cytometry, validation set (AID 588685); settings: ER-HoxA9 marrow cells, stronger effect = higher value, normalized: vehicle 0, fulvestrant 100;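 note: compound exposure lasts four days before antibody staining and flow analysis; 0% = DMSO wells and 100% = 5 µM fulvestrant positive control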
[19] = target: Integrin beta-1 (Homo sapiens) + Integrin alpha-4 (Homo sapiens) (UniProt P13612+P05556); assay: inhibition of HUTS-21 binding to VLA-4, pilot screen, VLA-4 allosteric modulator project, U937 cells, HUTS-21 mAb, flow cytometry, validation set (AID 2674;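 active = inhibition above 50%, about 3 SD of the validation set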;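 note: antibody binding induced by the VLA-4 ligand LDV present at three times its Kd; 0% = LDV ligand with antibody and no compound and 100% = antibody without LDV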); settings: HUTS-21 LIBS mAb binding, at 6.7 µM, stronger effect = higher value, binding induced by LDV ligand
[20] = superoxide lowering in aged yeast cells, pilot screen, validation compound set (AID 2706;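 active = superoxide response below 65% of plate, a cut near 3 SD across the whole screen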;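 note: yeast exposed to compound for one week at 30 degrees C before staining; 100% = mean of all compound wells on the same plate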); settings: S. cerevisiae aging, superoxide DHE fluorescence; at 10 µM; stronger effect = lower value
[21] = measured here: daughter cell gate
[22] = measured here: mother cell gate
[23] = measured here: daughter cell gate response
[24] = measured here: mother cell gate response

Integrin beta-1 (Homo sapiens) + Integrin alpha-4 (Homo sapiens), sequence (P05556 whole entry, looked up): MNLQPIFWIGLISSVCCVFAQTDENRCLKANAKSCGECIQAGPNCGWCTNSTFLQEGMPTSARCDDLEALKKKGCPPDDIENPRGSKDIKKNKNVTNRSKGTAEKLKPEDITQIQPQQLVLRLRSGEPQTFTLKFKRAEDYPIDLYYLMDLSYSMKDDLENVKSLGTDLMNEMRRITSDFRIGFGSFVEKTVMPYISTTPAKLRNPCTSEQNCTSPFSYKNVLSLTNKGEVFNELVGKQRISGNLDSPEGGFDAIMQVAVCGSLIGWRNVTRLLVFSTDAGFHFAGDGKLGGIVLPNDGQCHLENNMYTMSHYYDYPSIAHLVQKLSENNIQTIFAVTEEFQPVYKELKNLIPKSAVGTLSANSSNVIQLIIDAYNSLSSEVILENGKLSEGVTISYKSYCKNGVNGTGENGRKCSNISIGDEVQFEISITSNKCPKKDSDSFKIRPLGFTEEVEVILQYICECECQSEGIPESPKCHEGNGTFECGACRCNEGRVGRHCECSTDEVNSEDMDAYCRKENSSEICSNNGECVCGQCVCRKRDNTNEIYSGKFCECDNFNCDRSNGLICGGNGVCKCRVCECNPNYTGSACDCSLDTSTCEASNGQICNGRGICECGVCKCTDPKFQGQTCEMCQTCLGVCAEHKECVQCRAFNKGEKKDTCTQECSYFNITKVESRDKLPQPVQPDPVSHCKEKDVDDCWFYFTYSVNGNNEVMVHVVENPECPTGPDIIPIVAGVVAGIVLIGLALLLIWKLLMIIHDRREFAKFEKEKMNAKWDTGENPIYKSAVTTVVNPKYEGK
Integrin beta-1 (Homo sapiens) + Integrin alpha-4 (Homo sapiens), sequence (P13612 whole entry, looked up): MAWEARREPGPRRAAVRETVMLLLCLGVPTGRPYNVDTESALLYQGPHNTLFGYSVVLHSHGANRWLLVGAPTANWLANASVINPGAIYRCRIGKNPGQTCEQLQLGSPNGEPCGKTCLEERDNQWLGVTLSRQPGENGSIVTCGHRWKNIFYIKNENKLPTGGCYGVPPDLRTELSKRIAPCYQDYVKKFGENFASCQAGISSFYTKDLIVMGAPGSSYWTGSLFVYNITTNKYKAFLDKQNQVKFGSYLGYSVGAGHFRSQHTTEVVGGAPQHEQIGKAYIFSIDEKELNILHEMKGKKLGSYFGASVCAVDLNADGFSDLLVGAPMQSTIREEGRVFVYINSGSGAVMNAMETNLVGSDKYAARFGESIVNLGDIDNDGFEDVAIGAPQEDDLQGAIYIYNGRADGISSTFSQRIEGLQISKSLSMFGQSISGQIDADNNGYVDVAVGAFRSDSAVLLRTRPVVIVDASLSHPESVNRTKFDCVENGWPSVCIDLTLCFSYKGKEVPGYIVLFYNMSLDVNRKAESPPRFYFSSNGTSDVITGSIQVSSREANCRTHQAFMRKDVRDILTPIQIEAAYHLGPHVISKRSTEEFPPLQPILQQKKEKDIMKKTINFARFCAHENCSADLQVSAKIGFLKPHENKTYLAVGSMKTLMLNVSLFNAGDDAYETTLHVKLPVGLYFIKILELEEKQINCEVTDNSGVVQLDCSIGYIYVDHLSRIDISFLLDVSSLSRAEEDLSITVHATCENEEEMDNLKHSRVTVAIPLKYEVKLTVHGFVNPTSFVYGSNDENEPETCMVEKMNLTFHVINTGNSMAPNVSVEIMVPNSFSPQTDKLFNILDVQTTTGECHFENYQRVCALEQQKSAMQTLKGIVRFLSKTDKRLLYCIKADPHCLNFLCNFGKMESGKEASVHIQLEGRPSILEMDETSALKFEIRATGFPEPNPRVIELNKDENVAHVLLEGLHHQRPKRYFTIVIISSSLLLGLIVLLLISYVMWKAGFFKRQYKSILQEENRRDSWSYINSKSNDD
Beta-2 adrenergic receptor (Homo sapiens), sequence (P07550 whole entry, looked up): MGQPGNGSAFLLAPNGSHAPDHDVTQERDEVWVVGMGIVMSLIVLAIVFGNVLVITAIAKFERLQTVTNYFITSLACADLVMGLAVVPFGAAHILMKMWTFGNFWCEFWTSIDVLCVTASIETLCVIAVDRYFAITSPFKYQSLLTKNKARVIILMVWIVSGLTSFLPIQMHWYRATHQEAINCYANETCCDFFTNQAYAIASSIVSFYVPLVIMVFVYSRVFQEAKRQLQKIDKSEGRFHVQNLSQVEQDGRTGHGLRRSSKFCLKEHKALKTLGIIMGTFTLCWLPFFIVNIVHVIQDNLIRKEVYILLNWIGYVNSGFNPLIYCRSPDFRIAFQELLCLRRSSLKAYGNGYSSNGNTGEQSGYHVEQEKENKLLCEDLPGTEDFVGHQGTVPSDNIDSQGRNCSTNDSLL
Beta-adrenergic receptor kinase 1 (Homo sapiens), sequence (P25098 whole entry, looked up): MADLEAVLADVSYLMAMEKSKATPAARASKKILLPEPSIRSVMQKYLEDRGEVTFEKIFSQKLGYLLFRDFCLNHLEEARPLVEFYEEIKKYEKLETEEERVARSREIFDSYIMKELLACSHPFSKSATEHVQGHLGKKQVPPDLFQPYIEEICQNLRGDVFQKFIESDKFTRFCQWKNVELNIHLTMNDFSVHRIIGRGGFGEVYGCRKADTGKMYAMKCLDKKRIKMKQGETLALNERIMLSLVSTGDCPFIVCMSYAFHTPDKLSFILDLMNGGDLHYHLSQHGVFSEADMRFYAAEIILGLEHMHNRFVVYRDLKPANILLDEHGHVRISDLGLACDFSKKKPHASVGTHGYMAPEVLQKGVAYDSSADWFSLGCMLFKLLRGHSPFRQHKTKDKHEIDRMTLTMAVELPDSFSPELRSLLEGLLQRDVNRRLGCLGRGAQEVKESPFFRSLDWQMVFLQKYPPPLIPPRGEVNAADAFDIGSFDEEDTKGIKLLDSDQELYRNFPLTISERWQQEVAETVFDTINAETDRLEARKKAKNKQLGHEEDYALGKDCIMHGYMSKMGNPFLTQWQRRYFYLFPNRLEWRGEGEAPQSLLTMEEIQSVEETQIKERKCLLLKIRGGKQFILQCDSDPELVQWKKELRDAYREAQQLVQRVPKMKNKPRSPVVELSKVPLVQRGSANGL
ATP-binding cassette sub-family B member 6 (Homo sapiens), sequence (Q9NP58 whole entry, looked up): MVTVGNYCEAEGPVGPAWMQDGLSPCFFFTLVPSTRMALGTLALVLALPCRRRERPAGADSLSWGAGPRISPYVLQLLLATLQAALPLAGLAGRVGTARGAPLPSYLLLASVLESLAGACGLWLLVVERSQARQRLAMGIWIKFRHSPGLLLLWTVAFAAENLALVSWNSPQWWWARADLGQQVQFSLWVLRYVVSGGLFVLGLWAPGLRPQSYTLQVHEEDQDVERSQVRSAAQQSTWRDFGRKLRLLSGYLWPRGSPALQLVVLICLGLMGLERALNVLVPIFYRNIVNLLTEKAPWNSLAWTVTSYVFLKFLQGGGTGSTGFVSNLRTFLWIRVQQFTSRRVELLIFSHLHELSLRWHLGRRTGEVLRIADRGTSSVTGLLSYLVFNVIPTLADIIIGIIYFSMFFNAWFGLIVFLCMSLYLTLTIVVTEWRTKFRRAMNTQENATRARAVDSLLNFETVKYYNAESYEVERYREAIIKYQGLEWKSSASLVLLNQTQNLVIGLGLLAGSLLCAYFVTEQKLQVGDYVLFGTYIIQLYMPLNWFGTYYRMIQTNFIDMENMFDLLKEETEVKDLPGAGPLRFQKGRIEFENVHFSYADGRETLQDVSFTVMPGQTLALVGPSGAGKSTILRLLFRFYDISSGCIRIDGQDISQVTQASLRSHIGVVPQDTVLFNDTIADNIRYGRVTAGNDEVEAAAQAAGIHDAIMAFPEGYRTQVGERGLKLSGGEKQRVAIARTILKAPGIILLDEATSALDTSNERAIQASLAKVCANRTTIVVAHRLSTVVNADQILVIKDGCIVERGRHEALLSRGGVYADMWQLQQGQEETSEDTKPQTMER
AP-2 complex subunit beta (Homo sapiens), sequence (P63010 whole entry, looked up, the tested form may be a part, one chain of several): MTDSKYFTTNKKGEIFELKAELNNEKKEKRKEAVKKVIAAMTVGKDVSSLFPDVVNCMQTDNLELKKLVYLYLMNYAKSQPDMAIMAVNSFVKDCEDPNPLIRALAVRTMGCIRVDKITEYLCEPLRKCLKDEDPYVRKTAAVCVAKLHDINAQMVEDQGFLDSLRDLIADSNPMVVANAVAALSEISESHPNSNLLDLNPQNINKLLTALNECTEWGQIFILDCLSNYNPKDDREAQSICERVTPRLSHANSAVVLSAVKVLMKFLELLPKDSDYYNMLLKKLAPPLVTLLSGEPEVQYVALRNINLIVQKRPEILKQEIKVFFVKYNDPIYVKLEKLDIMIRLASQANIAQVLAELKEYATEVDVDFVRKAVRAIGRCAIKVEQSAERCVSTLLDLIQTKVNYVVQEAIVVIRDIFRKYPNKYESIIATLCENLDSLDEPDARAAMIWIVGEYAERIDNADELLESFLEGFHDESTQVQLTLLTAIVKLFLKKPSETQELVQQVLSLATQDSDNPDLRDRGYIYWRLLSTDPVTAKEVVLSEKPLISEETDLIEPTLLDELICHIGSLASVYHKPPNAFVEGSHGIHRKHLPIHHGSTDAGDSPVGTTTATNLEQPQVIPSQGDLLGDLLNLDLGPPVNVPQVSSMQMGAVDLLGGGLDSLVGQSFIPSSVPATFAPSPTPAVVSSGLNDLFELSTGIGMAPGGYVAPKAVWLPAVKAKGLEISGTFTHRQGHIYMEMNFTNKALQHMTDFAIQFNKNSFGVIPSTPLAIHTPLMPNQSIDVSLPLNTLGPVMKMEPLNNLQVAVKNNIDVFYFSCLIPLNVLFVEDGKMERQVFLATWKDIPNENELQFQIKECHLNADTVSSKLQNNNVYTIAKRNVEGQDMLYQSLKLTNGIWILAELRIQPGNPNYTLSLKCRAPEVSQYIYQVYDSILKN

COc1cc(/C=C/C(=O)CC(=O)/C=C/c2ccc(O)c(OC)c2)ccc1O
inactive: percent of DMSO control GFP [1] 117% | GFP response vs DMSO [2] 114% | GFP response vs DMSO [4] 114% | GFP response, % of DMSO [5] 95.1% | GFP response vs DMSO [6] 105% | GFP response relative to DMSO [7] 93.8% | GFP response vs DMSO [8] 111% | GFP response, % of DMSO [9] 111% | vesicle binding response [10] 39.9% | aptamer binding inhibition [11] 6% | response [12] -195% | inhibition [13] 14.9% | response [14] -4.77% | binding (% of control) [15] 129% | efflux inhibition (fraction of control) [16] 0.24 | inhibition [17] -398% | differentiation response [18] 18.8%
active: percent response of DMSO control [3] 135%
61.2%: double positive events [10]

Nc1[nH]c(=O)ncc1F
95%: GFP response relative to DMSO [7, 23]
inactive: GFP response vs DMSO [2] 107% | percent response of DMSO control [3] 87.1% | GFP response vs DMSO [4] 113% | GFP response, % of DMSO [5] 80.8% | GFP response vs DMSO [6] 74.7% | GFP response relative to DMSO [7] 107% | GFP response vs DMSO [8] 106% | GFP response, % of DMSO [9] 80.6% | vesicle binding response [10] 142% | inhibition [19] 10% | superoxide response (% of plate) [20] 67.3% | aptamer binding inhibition [11] 0% | inhibition [13] 27% | response [14] -5.4% | binding (% of control) [15] 108% | efflux inhibition (fraction of control) [16] 0.33 | inhibition [17] 1% | differentiation response [18] 7.87%
61.3%: double positive events [10]
111%: GFP response relative to DMSO [7, 24]
81.6%: GFP response, % of DMSO [9, 22]
active: percent of DMSO control GFP [1] 84.2%
70.4%: GFP response vs DMSO [6, 21]
79.7%: GFP response, % of DMSO [9, 21]
78.1%: GFP response vs DMSO [6, 22]

CC(=O)[C@H]1CC[C@H]2[C@@H]3CCC4=CC(=O)CC[C@]4(C)[C@H]3[C@H](O)C[C@]12C
inactive: percent of DMSO control GFP [1] 93% | percent response of DMSO control [3] 99.2% | GFP response vs DMSO [4] 85.3% | GFP response, % of DMSO [5] 93.3% | GFP response vs DMSO [6] 99.1% | GFP response relative to DMSO [7] 100% | GFP response vs DMSO [8] 97.5% | GFP response, % of DMSO [9] 101% | vesicle binding response [10] 64.9% | inhibition [19] -20.7% | superoxide response (% of plate) [20] 109% | aptamer binding inhibition [11] 3% | response [12] 0.15% | inhibition [13] 16.3% | response [14] -2.3% | binding (% of control) [15] 97.4% | efflux inhibition (fraction of control) [16] 0.12 | inhibition [17] 2% | differentiation response [18] 4.09%
99.7%: GFP response vs DMSO [6, 22]
98.5%: GFP response relative to DMSO [7, 24]
57.7%: double positive events [10]
active: GFP response vs DMSO [2] 147%
102%: GFP response relative to DMSO [7, 23] | GFP response, % of DMSO [9, 21]
99.1%: GFP response, % of DMSO [9, 22]
99.3%: GFP response vs DMSO [6, 21]

C[C@]12CC[C@@H]3c4ccc(O)cc4C(=O)C[C@H]3[C@@H]1CC[C@@H]2O
98.5%: GFP response vs DMSO [6, 22]
39.3%: double positive events [10]
active: GFP response vs DMSO [2] 148% | vesicle binding response [10] 60.7%
108%: GFP response, % of DMSO [9, 21]
113%: GFP response, % of DMSO [9, 22]
95.6%: GFP response vs DMSO [6, 21] | GFP response relative to DMSO [7, 23]
92.1%: GFP response relative to DMSO [7, 24]
inactive: percent of DMSO control GFP [1] 98.3% | percent response of DMSO control [3] 116% | GFP response vs DMSO [4] 88% | GFP response, % of DMSO [5] 97.5% | GFP response vs DMSO [6] 97.4% | GFP response relative to DMSO [7] 90.2% | GFP response vs DMSO [8] 95.7% | GFP response, % of DMSO [9] 111% | inhibition [19] -0.33% | superoxide response (% of plate) [20] 104% | aptamer binding inhibition [11] 1% | response [12] -10.5% | inhibition [13] 44.1% | response [14] -4.63% | binding (% of control) [15] 91.9% | efflux inhibition (fraction of control) [16] 0.37 | inhibition [17] 0% | differentiation response [18] 0.82%
